Test systems include DU-145 prostate; K-562 leukemia; MALME-3M melanoma; MDA-MB-231 breast; RXF 393 renal; SF-268 CNS; SF-295 CNS; SF-539 CNS; M14 melanoma; HCT-15 colon; HT29 colon; SNB-75 CNS; SNB-19 CNS; U251 CNS; PC-3 prostate; SK-MEL-5 melanoma; UACC-62 melanoma; LOX IMVI melanoma; SK-MEL-28 melanoma; UACC-257 melanoma.
Holding throughout (experiment): NCI-60 one-dose screen, 48 h (100 = growth as untreated, 0 = no growth, -100 = all killed)
What all share (conditions): 10 µM

This is part of a sample that, as a whole, favours compounds with a hit. Of some 83,000 tested, about 20% had one in any assay.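 Treatment: one concentration, 48 hours, 96-well format. Scoring: percent growth, with anything below 10 considered active.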 The source made the active and inactive calls.

As for `O=C(Nc1ccc(OS(=O)(=O)c2ccccc2)cc1)C1CCCCC1`, the growth in the assay on DU-145 prostate was 92.8% (inactive); in the assay on K-562 leukemia, 60.6% (inactive); in the assay with MALME-3M melanoma, 81.9% (inactive); with MDA-MB-231 breast, 73.1% (inactive); with RXF 393 renal, 87.5% (inactive); in the assay on SF-268 CNS, 90.2% (inactive). Besides, the growth in the assay on SF-295 CNS was 89.7% (inactive); in the assay with SF-539 CNS, 80.4% (inactive); in the assay with M14 melanoma it was 70.3% (inactive); with HCT-15 colon, 67.7% (inactive); with HT29 colon, 39.3% (inactive); with SNB-75 CNS, 95.7% (inactive). Moreover, the growth was 89.2% (inactive) in the assay on SNB-19 CNS; 69.6% (inactive) in the assay with U251 CNS; 72.7% (inactive) in the assay on PC-3 prostate; 77.1% (inactive) in the assay with SK-MEL-5 melanoma; 89.5% (inactive) in the assay on UACC-62 melanoma; 86.2% (inactive) in the assay on LOX IMVI melanoma. For the same compound, in the assay on SK-MEL-28 melanoma, the growth was 91.7% (inactive).

As for `Cc1ccc(C(=O)C2C(=O)C3CCC2C3)cc1` (stereo not drawn), the growth in the assay with DU-145 prostate was 121% (inactive); with K-562 leukemia, 102% (inactive); with MALME-3M melanoma, 121% (inactive); in the assay on MDA-MB-231 breast, 107% (inactive); in the assay with RXF 393 renal, 109% (inactive); with SF-268 CNS, 108% (inactive). The growth is 101% (inactive) in the assay on SF-295 CNS; 106% (inactive) in the assay on SF-539 CNS; 94.1% (inactive) with UACC-257 melanoma; 111% (inactive) in the assay on M14 melanoma; 106% (inactive) in the assay on HCT-15 colon; 108% (inactive) in the assay with HT29 colon. Besides, the growth is 93.7% (inactive) with SNB-75 CNS; 95.7% (inactive) in the assay with SNB-19 CNS; 94.2% (inactive) in the assay with PC-3 prostate; 102% (inactive) in the assay with SK-MEL-5 melanoma; 98.9% (inactive) in the assay with UACC-62 melanoma; 99.6% (inactive) in the assay with SK-MEL-28 melanoma.

Regarding `COc1ccc(-c2nn(-c3cccc(Cl)c3)cc2-c2cc(-c3ccccc3)nc(N)n2)cc1`, the growth in the assay on DU-145 prostate is 95.1% (inactive); in the assay with K-562 leukemia, -3.82% (active); with MALME-3M melanoma, 52.1% (inactive); in the assay with MDA-MB-231 breast, 35.1% (inactive); with RXF 393 renal it was 56.2% (inactive); with SF-268 CNS, 65.7% (inactive). The growth is 55% (inactive) in the assay on SF-295 CNS; 89% (inactive) in the assay on SF-539 CNS; 81.1% (inactive) in the assay with UACC-257 melanoma; 52.6% (inactive) in the assay with M14 melanoma; 44.5% (inactive) in the assay with HCT-15 colon; 19.5% (inactive) in the assay on HT29 colon. The growth was 89.9% (inactive) in the assay with SNB-75 CNS; 75.2% (inactive) with SNB-19 CNS; 40% (inactive) with PC-3 prostate; 73.3% (inactive) in the assay on SK-MEL-5 melanoma; -84.1% (active) in the assay on LOX IMVI melanoma; 83.8% (inactive) with SK-MEL-28 melanoma.

On to `C/C=C/C1=CN2C(=O)c3cc(OC4OC(C)C(NC)C(C)(O)C4O)c(C)c(O)c3N=C[C@@H]2C1` (stereo partly drawn), for which the growth with DU-145 prostate is -12.7% (active); in the assay on K-562 leukemia it was 4.18% (active); in the assay on MALME-3M melanoma, -51.9% (active); in the assay on MDA-MB-231 breast it was -10.1% (active); with RXF 393 renal, -40.5% (active); in the assay on SF-268 CNS, -35.5% (active). In addition, the growth was -25% (active) with SF-295 CNS; -46.1% (active) in the assay with SF-539 CNS; -6.48% (active) in the assay on UACC-257 melanoma; -63.2% (active) in the assay with M14 melanoma; 4.24% (active) with HCT-15 colon; 5.18% (active) in the assay with HT29 colon. Further, the growth in the assay on SNB-19 CNS was 9.3% (active); in the assay with U251 CNS, 5.6% (active); in the assay with PC-3 prostate, 3.42% (active); in the assay with SK-MEL-5 melanoma, -62.2% (active); in the assay with UACC-62 melanoma, -90.8% (active); in the assay with LOX IMVI melanoma, -21.4% (active). The growth in the assay on SK-MEL-28 melanoma is -37.2% (active).

With `COc1cc2c(cc1NC(=O)C(F)(F)F)-c1ccc(NC(=O)C(F)(F)F)cc1C2`, the growth in the assay on DU-145 prostate is 93.4% (inactive); with K-562 leukemia it was 100% (inactive); in the assay on MALME-3M melanoma, 83.7% (inactive); with MDA-MB-231 breast it was 91.1% (inactive); with RXF 393 renal it was 35.7% (inactive); in the assay with SF-268 CNS, 90.1% (inactive). Moreover, the growth in the assay on SF-295 CNS is 83.4% (inactive); with SF-539 CNS, 80.6% (inactive); with UACC-257 melanoma, 109% (inactive); in the assay with M14 melanoma, 113% (inactive); in the assay with HCT-15 colon it was 106% (inactive); in the assay on HT29 colon, 106% (inactive). Besides, the growth was -1.06% (active) with SNB-75 CNS; 86.4% (inactive) in the assay with SNB-19 CNS; 90.8% (inactive) in the assay on PC-3 prostate; 90.8% (inactive) in the assay with SK-MEL-5 melanoma; 94.2% (inactive) in the assay with LOX IMVI melanoma; 103% (inactive) in the assay with SK-MEL-28 melanoma.

Regarding `COc1ccc(C(=O)N2C=Cc3ccccc3C2C#N)cc1` (stereo not drawn), the growth in the assay on DU-145 prostate is 109% (inactive); with K-562 leukemia, 67.4% (inactive); in the assay with MALME-3M melanoma, 100% (inactive); in the assay on MDA-MB-231 breast it was 86.9% (inactive); in the assay on RXF 393 renal it was 90% (inactive); in the assay on SF-268 CNS, 99.9% (inactive). In addition, the growth was 99.2% (inactive) in the assay with SF-295 CNS; 96.8% (inactive) in the assay with SF-539 CNS; 93.7% (inactive) in the assay on UACC-257 melanoma; 116% (inactive) with M14 melanoma; 90.7% (inactive) with HCT-15 colon; 110% (inactive) with HT29 colon. Moreover, the growth in the assay with SNB-75 CNS was 94.1% (inactive); in the assay on SNB-19 CNS it was 93.6% (inactive); with PC-3 prostate, 93.2% (inactive); in the assay with SK-MEL-5 melanoma, 101% (inactive); with UACC-62 melanoma, 92.5% (inactive); in the assay with SK-MEL-28 melanoma, 95.3% (inactive).

For `Nc1ccc(/C=N/Nc2ccnc3c(O)cccc23)c2cccnc12`, the growth with DU-145 prostate is 37.4% (inactive); with K-562 leukemia, 0.593% (active); with MALME-3M melanoma it was 101% (inactive); with MDA-MB-231 breast it was 0.678% (active); in the assay with RXF 393 renal, 55.8% (inactive); in the assay on SF-268 CNS, 43.5% (inactive). In addition, the growth was 84.8% (inactive) in the assay with SF-295 CNS; 67.7% (inactive) with SF-539 CNS; 105% (inactive) in the assay with UACC-257 melanoma; 53.8% (inactive) with M14 melanoma; 26.1% (inactive) in the assay on HCT-15 colon; 56.8% (inactive) in the assay on HT29 colon. For the same compound, the growth was 69.9% (inactive) in the assay with SNB-75 CNS; 72.7% (inactive) in the assay with SNB-19 CNS; 34.8% (inactive) with PC-3 prostate; 82.3% (inactive) in the assay on SK-MEL-5 melanoma; 95.2% (inactive) in the assay with UACC-62 melanoma; 90.9% (inactive) in the assay on SK-MEL-28 melanoma.

Source of the values: PubChem BioAssay (NCI).
